Bioassay records (PubChem)
Most compounds without a hit are left out; they make up all but 2.3% or so of the library.
Rango complex inh: inhibitors of Rango-importin beta complex formation. Q14974. Rango CFP/YFP FRET sensor + importin beta, 45 min. Potency, µM (series often up to 92.2 µM). hit rate 0.031% among 340,000. AID 540263; calls by dose curve; further: nearly all actives have a fitted effect of over 15% in size
Target sequence (Q14974 whole entry, looked up): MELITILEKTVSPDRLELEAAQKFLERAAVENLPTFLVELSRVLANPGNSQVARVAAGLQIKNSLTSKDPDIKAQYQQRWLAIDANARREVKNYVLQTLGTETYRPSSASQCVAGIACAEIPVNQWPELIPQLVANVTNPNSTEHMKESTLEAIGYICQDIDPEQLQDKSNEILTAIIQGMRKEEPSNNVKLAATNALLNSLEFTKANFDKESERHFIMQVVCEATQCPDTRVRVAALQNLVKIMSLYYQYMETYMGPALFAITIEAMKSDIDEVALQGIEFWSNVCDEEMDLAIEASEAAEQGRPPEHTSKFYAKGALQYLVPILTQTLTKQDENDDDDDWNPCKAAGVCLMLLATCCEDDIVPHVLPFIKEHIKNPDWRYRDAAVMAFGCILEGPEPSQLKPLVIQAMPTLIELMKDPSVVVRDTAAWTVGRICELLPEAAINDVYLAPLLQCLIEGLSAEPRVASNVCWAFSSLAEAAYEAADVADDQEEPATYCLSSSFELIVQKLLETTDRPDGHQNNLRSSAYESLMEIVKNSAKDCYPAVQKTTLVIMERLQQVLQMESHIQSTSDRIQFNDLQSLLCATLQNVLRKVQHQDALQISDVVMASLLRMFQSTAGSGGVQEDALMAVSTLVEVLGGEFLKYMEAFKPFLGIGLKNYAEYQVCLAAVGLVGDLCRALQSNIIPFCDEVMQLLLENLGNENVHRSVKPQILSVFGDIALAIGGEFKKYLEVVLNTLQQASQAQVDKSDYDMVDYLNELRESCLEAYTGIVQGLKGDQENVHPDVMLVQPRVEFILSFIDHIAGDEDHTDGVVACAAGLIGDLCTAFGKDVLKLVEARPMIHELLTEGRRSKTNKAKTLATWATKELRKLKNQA
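FRET biosensor (snurportin 1 IBB flanked by EYFP and cerulean), 50 nM, with compound 5 min, then 0.125 microM importin beta in PBS, 1 mM DTT, 0.02% Tween-20, 0.1% BSA. CFP/YFP ratio read after 45 min at room temperature; pre-read flags interference.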
Nrf2 block: blocks Nrf2 signaling; A549 ARE-Fluc reporter, luciferase luminescence, 18-24 h; Potency, µM (doses to about 46 µM), hits mostly inhibitors; hit rate 2.1% among 360,000; AID 504444; further: nearly all actives have a fitted effect of over 60% in size
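Nrf2 function is reported as luminescence of an ARE-controlled luciferase in A549 cells. Compounds were tested at several concentrations, and a CellTiter-Fluor read on the same wells flagged cytotoxicity.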
A549 viability: counter-screen for Nrf2 inhibitors: cytotoxicity in A549 cells | A549 ARE-Fluc cells, CellTiter-Fluor viability, 18-24 h | Potency, µM (highest dose often 46 µM), most hits filed as inhibitors | hit rate 0.16% among 390,000
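Cytotoxicity counterscreen: CellTiter-Fluor fluorescence was measured in A549 ARE_Fluc cells after 18-24 h of compound exposure in a concentration series. The subsequent BugLite luminescent read reports ARE-luciferase activity.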
Rango dissoc inh: inhibition of RanGTP-driven Rango-importin beta dissociation. Biochemical FRET Rango-importin beta, RanGTP-induced dissociation. Potency, µM (titrated, usually from 46.1 µM). hit rate 0.071% among 340,000. O95149+P62826; calls by dose curve; further: nearly all actives have a fitted effect of over 45% in size
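Compounds sat 5 min at room temperature with 0.1 uM Rango biosensor plus 0.25 uM importin beta, then FRET pre-read. RanGTP-RCC1 (0.6 uM Ran, 2mM GTP, 0.2 uM RCC1) added for 45 min, and the CFP/YFP post-read measured blocked complex dissociation.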
Nrf2 ARE act: activators of Nrf2 (ARE) signaling | AREc32 ARE-luciferase reporter (MCF7-derived line), luminescence, 24 h | Potency, µM (titrated, usually from 46.1 µM), hits mostly activators | hit rate 0.31% among 410,000 | AID 624171; further: nearly all actives have a fitted effect of over 65% in size
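ARE activation measured as luciferase luminescence (Steady-Glo, 30 min RT) in AREc32_Fluc cells after 24 hr compound exposure at 37 deg C, 5% CO2; cells seeded overnight at 1000/well in OPTI-MEM, 5% FBS.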
Of the large screens only hits and unclear results are named; the others gave an inactive call; [ ] = dose if it differs, or a comment. Unless noted, the call rests on the fitted dose curve; in most records, active means well fitted curve in the direction sought with a large enough effect; inconclusive means small, poorly fitted or top-dose-only effect, or another doubt; inactive means no such curve, though single readings can be large; an effect the other way counts as inactive or inconclusive.

CCC(C(=O)NCCc1ccccc1)n1nc(C)c2sc3ccccc3c2c1=O (centres undefined)	none (no result: Rango complex inh, Rango dissoc inh)
COc1ccc(N2CCN(C(=O)c3ccc(COc4ccc([N+](=O)[O-])cc4)o3)CC2)cc1	Nrf2 block 23µM
CC(=O)Nc1ccc(S(=O)(=O)Nc2ccc(C)c(C)c2)cc1	Nrf2 block inconclusive (no result: Rango complex inh, Rango dissoc inh, Nrf2 ARE act)
CCOc1ccc(NC(=O)c2c(C)oc3nc(C)nc(N4CCOCC4)c23)cc1	Nrf2 block inconclusive (no result: Rango complex inh, Rango dissoc inh)
CC(C)CC(COCc1ccc(C(F)(F)F)cc1)N1CCN(C(=O)c2ccc(C(F)(F)F)cc2)CCC1=O (centres undefined)	Nrf2 block 23µM, A549 viability inconclusive
O=C(Nc1ccn(Cc2c(F)c(F)cc(F)c2F)n1)c1ccc(COc2cc(Cl)ccc2Cl)o1	Nrf2 block inconclusive
COc1ccc(OC)c(-c2nnc3n2N=C(c2ccc(OC)c(OC)c2)CS3)c1	Nrf2 block inconclusive
COC(=O)C1(c2ccccc2)NC(c2ccc(O)cc2)C2C(=O)N(c3ccc4c(c3)OCO4)C(=O)C21 (centres undefined)	none
O=C(COc1ccc(Br)cc1)Nc1ccc(CN2CCOCC2)cc1	Nrf2 block 23µM
COc1cc(OC)cc(C(=O)N2CCN(C(=O)c3ccc(-c4ccccc4)cc3)CC2)c1	none
COc1ccc(C(=O)N2CCN(c3ccc(C)cc3)CC2)cc1OC	none
Cc1ccc(C(=O)N2CCN(c3ccccc3)CC2)cc1S(=O)(=O)N1CCCC1	Nrf2 block 20.6µM
Cc1sc(-n2c(C)cc(/C=C3\SC(=S)NC3=O)c2C)c(C#N)c1C	Nrf2 block inconclusive, A549 viability 20.6µM, Rango dissoc inh inconclusive
COc1ccc(NC(=O)c2cccnc2SC)cc1S(=O)(=O)N1CCCCC1	none
CCCCCOc1ccc(NC(=O)C(=O)NCCCn2ccnc2)cc1	Nrf2 block 9.2µM
O=C(NCc1ccccc1)C1=C[C@H](c2csc3ccccc23)C[C@H](OCc2ccc(CO)cc2)O1	Nrf2 block inconclusive
Cc1cc(-c2csc3nc[nH]c(=S)c23)cc(C)c1C	Nrf2 block 23µM, A549 viability inconclusive
CCn1c(Cc2ccc(OC)cc2)nc2ccccc21	Nrf2 block inconclusive
COc1cc2c(cc1OC)CN(c1ccc(-c3ccccc3OC)nn1)CC2	Rango complex inh inconclusive, Nrf2 block 18.4µM, Rango dissoc inh inconclusive
COc1cccc(NC(=O)CN(C)C(=O)c2cccc(S(=O)(=O)N3CCN(c4ccccc4)CC3)c2)c1	Nrf2 block inconclusive
O=C(Nc1cccc(S(=O)(=O)C(F)F)c1)c1ccc(S(=O)(=O)N2CCOCC2)cc1	none
CCC1(c2ccc(F)cc2)NC(=O)N(CC(=O)N(C)C2CCS(=O)(=O)C2)C1=O (centres undefined)	none
COCCCNc1nc2ccccc2nc1NS(=O)(=O)c1cc(Cl)ccc1Cl	Nrf2 block 20.6µM
CC(=O)N1CCc2cc(S(=O)(=O)CCC(=O)N3CCN(c4cc(C)ccc4C)CC3)ccc21	Nrf2 block 14.6µM
O=C(Nc1nc(OCC(F)(F)F)cnc1/C=C\c1ccccc1)c1ccccc1	none (no result: Rango complex inh, Nrf2 block, A549 viability, Rango dissoc inh)
CCOc1nc(-c2ccccc2)ccc1-c1noc(-c2cccs2)n1	Nrf2 block inconclusive, A549 viability inconclusive, Nrf2 ARE act inconclusive
Cc1cccc(N2CCN(C(=O)CSCc3c(C)noc3C)CC2)c1C	Nrf2 block 1.8µM
Cc1occc1-c1nnc(SCC(=O)NC2CCCCC2C)o1 (centres undefined)	none
COc1ccc(CC(=O)NNC(=O)c2cnccn2)cc1	none
COCCCNc1nc2ccccc2nc1NS(=O)(=O)c1ccc(Cl)cc1	none
Cc1ccc2c(c1)C(c1ccc(F)cc1)N(C(=O)COc1ccc(Cl)cc1Cl)CC(=O)N2 (centres undefined)	A549 viability inconclusive (no result: Rango complex inh, Rango dissoc inh)
O=S1(=O)N=C(Oc2ccccc2Cl)c2ccccc21	none (no result: Rango complex inh, Rango dissoc inh, Nrf2 ARE act)
Nc1c(C(=O)Nc2nc3ccccc3s2)sc2nc(-c3cccs3)ccc12	Rango complex inh inconclusive, Nrf2 block 21µM, A549 viability inconclusive, Rango dissoc inh inconclusive, Nrf2 ARE act inconclusive
Cc1cccc(N2CCN(S(=O)(=O)c3cc(-c4cc(C)no4)ccc3C)CC2C)c1 (centres undefined)	Nrf2 block 7.3µM
CSc1ncccc1C(=O)Nc1nc2ccc(Oc3ccccc3)cc2s1	Rango complex inh inconclusive, Nrf2 block 10µM
CCOc1ccc(NC(=O)Cn2c(=O)oc3cc(S(=O)(=O)N4CCC(C)CC4)ccc32)cc1	none (no result: Rango complex inh, Rango dissoc inh)
Cc1ccc2c(c1)sc(-c1ccc(N(C)C)cc1)[n+]2C	Rango complex inh inconclusive, Nrf2 block 2.06µM, A549 viability inconclusive, Rango dissoc inh inconclusive
O=C(c1cc([N+](=O)[O-])ccc1Cl)N1CCN(c2ccc([N+](=O)[O-])cc2)CC1	Nrf2 block 21µM, A549 viability inconclusive
Nc1ccc(CN2CCOCC2)cc1	none
Cc1ccc(NC(=O)N2CCc3c([nH]c4ccccc34)C2c2ccccc2F)c(Cl)c1 (centres undefined)	Nrf2 block inconclusive (no result: Rango complex inh, Rango dissoc inh)
CCOC(=O)c1cccc(NC(=O)Nc2cc(OC)ccc2OC)c1	Nrf2 block 21µM
COC(=O)C1=C(C(=O)OC)[C@@H]2N(Cc3ccccc3)c3ccccc3[C@@]23C[C@@H](C(=O)OC)N(C(=O)c2ccc(Br)cc2)C3=N1	Rango complex inh inconclusive, Nrf2 block 16.4µM
N#CC(C#N)=C(Nc1ccc(F)cc1)SCc1cccc(Br)c1	Nrf2 block 4.1µM, A549 viability inconclusive, Nrf2 ARE act inconclusive
CC(C)CNS(=O)(=O)c1ccc(CCC(=O)NCCc2ccccc2)cc1	none
Cc1c(CC(=O)N2CCN(C(=O)C3COc4ccccc4O3)CC2)c(=O)oc2cc(O)c(Cl)cc12 (centres undefined)	Rango complex inh inconclusive, Nrf2 block 23µM, Rango dissoc inh inconclusive
O=C(Nc1ccn(Cc2ccccc2F)n1)c1ccc(COc2ccccc2Cl)cc1	Nrf2 block 18µM
CC(=O)N1c2ccc(S(=O)(=O)N3CCCC(C(=O)N4CCC(C)CC4)C3)cc2CC1C (centres undefined)	Nrf2 block 20.6µM
CC(=O)N1c2ccc(S(=O)(=O)N3CCCC(C(=O)N4CCCC(C)C4)C3)cc2CC1C (centres undefined)	Nrf2 block inconclusive
CC(C)CC(=O)NN(C)c1nc(-c2ccccc2)nnc1C(F)(F)F	none
COc1ccc(OC)c(-c2nnc3n2N=C(c2ccc(OC)c(OC4CCCC4)c2)CS3)c1	Nrf2 block 18µM
COc1ccc(S(=O)(=O)Nc2cccc3c2O[C@H](CN(C)Cc2ccc(Oc4ccccc4)cc2)[C@@H](C)CN([C@H](C)CO)C3=O)cc1	Nrf2 block 16µM
COc1cc(C(=O)NC(=S)NNC(=O)c2cnccn2)cc(OC)c1OC	Nrf2 block 4.61µM
CC(=O)N1CCN(Cc2nc3cc(NC(=O)COc4cccc(C)c4)ccc3n2C)CC1	Nrf2 block 23µM
C=CCn1c2ccccc2c2nnc(SCCCn3c(=O)[nH]c4ccccc43)nc21	Nrf2 block 13µM
O=C(N/C=N/OCc1ccc(Cl)cc1Cl)NOCc1c(Cl)cccc1Cl	Nrf2 block 26µM
O=C(CN(Cc1ccccc1F)C(=O)Cn1nnc(-c2cccs2)n1)NC1CCCCC1	none
Cc1ccc(-n2cc(CN3CCC(O)(c4ccccn4)CC3)c(-c3ccc(F)cc3)n2)cc1	Nrf2 block inconclusive, A549 viability inconclusive
Cc1c(NC(=O)C(C)OC(=O)/C=C/c2ccccc2)c(=O)n(-c2ccccc2)n1C (centres undefined)	none
O=C(CCNC(=O)c1ccc([N+](=O)[O-])cc1)Nc1ccc(F)cc1F	none
